Reference: the supplement of paper PMC10849652
Of roughly 7,900 targets only a part is listed; those with a hit were picked by preference. About 0.6% of all pairs of compound and target were hits.

Key:
Experiment in all cases: log2 fold change, soluble protein after heating vs DMSO (PISA); higher = thermal stabilisation; K562 cells, 10 uM, 30 min; active = over 0.2 and 3.5 SD of the protein, either way, in both replicates (recomputed)
[1] = compound: CC[C@@H]1C(=O)N(C)c2cnc(Nc3ccc(C(=O)NC4CCN(C)CC4)cc3OC)nc2N1C1CCCC1
How it was run: (§1)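 Thermal stability values are relative to control samples and come from duplicates. They are expressed as log2 fold changes. For measurement, K562 cells (2×10^6 cells/mL) received 10 μM compound for 30 min, and aliquots were heated for 3 min over 48°C-58°C, pooled, and extracted at 4°C in PBS with 0.5% NP-40. Soluble protein, the supernatant after 21,000xg for 90 min, was quantified by TMTpro 16plex LC-MS/MS with equalised channel sums.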

[2] = compound: CC[C@@H]1C(=O)N(C)c2cnc(Nc3ccc(C(=O)N[C@H]4CC[C@H](N5CCN(CC6CC6)CC5)CC4)cc3OC)nc2N1C(C)C [volasertib]
How it was run: as §1

[3] = compound: CC[C@H](C)N1C=C(C2=C(C=C(C=C21)C3=CN=C(C=C3)N4CCNCC4)C(=O)NCC5=C(C=C(NC5=O)C)C)C
How it was run: as §1

[4] = compound: CC[C@H](C)[C@@H](C(=O)N[C@@H]([C@@H](C)O)C(=O)N[C@@H](CC(C)C)C(=O)[C@]1(CO1)C)NC(=O)[C@H]([C@@H](C)CC)N(C)C(=O)C [epoxomicin]
How it was run: as §1

[5] = compound: CCn1c(C(=O)N(C2CC2)C2CC2)cc2c3c(ncn3C)c(Nc3cc(C)n(C)n3)nc21
How it was run: as §1

[6] = compound: CCn1cc(-c2ccnc3[nH]c(-c4cccc(CN(C)C)c4)cc23)c(-c2ccc(NC(=O)N(C)C)cc2)n1
How it was run: as §1

[7] = compound: CN(C)CC(=O)Nc1ccc2[nH]c(=O)c3ccccc3c2c1
How it was run: as §1

[8] = compound: CN(CCOC1=CC=C(C=C1)C[C@H]2C(=O)NC(=O)S2)C3=CC=CC=N3 (racemic) [rosiglitazone]
How it was run: as §1

[9] = compound: CN1C2=C(C3=C1C(=O)N(N=C3)CC4=CC(=CC=C4)N)SC(=C2)S(=O)C
How it was run: as §1

[10] = compound: CN1CCC(CNc2ccc3ncc(-c4cccc(OC(F)(F)F)c4)n3n2)CC1
How it was run: as §1

[11] = compound: CN1CCN(CCOc2cc(OC3CCOCC3)c3c(Nc4c(Cl)ccc5c4OCO5)ncnc3c2)CC1 [saracatinib]
How it was run: as §1

[12] = compound: CN1CCN(c2nc(C3=C(c4c[nH]c5ccccc45)C(=O)NC3=O)c3ccccc3n2)CC1 [sotrastaurin]
How it was run: as §1

[13] = compound: CN1CC[C@H](c2c(O)cc(O)c3c(=O)cc(-c4ccccc4Cl)oc23)[C@H](O)C1 [alvocidib]
How it was run: as §1

[14] = compound: CN1CCc2c(c3ccccc3n2Cc2ccc(C(=O)NO)cc2)C1 [Tubastatin A]
How it was run: as §1

[15] = compound: CNC(=O)C1=CC=CC=C1NC2=NC(=NC=C2Cl)NC3=C(C=C(C=C3)N4CCOCC4)OC
How it was run: as §1

[16] = compound: CNC(=O)c1ccc(Nc2ncc(C(F)(F)F)c(NCc3nccnc3N(C)S(C)(=O)=O)n2)cc1 [defactinib]
How it was run: as §1

[17] = compound: CNCc1ccc(-c2[nH]c3cc(F)cc4c3c2CCNC4=O)cc1 [rucaparib]
How it was run: as §1

[18] = compound: CNc1nc(-c2ccc3c(N)n[nH]c3c2)cc(N2C[C@@H](C(=O)NC3CCCCC3)CC[C@H]2C)n1
How it was run: as §1

[19] = compound: COC(=O)N[C@@H](C)CNc1nccc(-c2cn(C(C)C)nc2-c2cc(Cl)cc(NS(C)(=O)=O)c2F)n1 [encorafenib]
How it was run: as §1

[20] = compound: COC(=O)[C@H](CCSC)NC(=O)C1=C(C=C(C=C1)NC[C@H](CS)N)C2=CC=CC=C2
How it was run: as §1

Measured: log2 fold change

CUX1 isoform 3 (UniProt P39880)
UniProt P39880, sequence (P39880 whole entry, looked up): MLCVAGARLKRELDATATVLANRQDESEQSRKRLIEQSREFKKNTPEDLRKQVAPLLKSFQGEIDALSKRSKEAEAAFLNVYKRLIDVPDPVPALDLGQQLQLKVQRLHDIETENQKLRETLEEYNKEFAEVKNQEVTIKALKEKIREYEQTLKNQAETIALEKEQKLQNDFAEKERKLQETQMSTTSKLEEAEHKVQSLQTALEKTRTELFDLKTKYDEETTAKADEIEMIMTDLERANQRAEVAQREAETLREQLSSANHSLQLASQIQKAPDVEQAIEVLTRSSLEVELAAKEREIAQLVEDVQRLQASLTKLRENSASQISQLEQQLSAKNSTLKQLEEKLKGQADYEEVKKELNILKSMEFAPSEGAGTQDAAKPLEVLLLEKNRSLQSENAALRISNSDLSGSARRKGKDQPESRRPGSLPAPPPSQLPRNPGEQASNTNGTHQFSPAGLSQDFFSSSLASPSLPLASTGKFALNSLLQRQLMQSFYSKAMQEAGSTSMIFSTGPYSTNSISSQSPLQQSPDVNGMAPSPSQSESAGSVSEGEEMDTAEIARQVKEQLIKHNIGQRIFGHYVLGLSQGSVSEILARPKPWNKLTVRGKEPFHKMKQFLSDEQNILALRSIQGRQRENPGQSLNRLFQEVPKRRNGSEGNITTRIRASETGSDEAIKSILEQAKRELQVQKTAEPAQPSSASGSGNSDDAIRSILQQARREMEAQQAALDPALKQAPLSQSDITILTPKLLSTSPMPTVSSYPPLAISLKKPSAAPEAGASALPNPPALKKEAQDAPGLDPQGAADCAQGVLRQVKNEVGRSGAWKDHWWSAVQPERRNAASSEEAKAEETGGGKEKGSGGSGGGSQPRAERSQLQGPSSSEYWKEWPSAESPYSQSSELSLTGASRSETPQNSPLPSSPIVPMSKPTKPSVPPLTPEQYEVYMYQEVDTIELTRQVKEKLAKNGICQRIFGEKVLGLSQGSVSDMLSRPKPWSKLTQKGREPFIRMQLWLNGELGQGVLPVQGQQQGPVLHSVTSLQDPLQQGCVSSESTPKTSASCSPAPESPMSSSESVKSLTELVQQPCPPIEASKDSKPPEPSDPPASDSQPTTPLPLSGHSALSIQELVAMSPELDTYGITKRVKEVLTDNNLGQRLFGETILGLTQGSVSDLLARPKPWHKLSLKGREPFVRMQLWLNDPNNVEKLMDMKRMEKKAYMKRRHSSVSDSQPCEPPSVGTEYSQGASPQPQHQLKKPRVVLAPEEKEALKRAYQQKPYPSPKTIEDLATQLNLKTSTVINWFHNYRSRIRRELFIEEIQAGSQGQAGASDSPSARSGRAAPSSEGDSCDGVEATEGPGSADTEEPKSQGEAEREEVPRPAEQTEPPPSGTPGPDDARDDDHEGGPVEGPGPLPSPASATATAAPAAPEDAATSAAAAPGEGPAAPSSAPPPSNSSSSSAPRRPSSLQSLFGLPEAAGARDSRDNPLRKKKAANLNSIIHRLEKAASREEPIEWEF
inactive: [1] 0.008 | [2] -0.153 | [3] 0.036 | [4] 0.027 | [5] -0.041 | [6] -0.008 | [7] -0.019 | [8] 0.125 | [9] 0.004 | [10] -0.123 | [11] 0.002 | [12] -0.003 | [13] -0.02 | [14] 0.021 | [15] 0.012 | [16] -0.065 | [17] 0.037 | [18] -0.062 | [19] -0.018 | [20] 0.01

EIF4E isoform 2 (UniProt P06730)
UniProt P06730, sequence (P06730 whole entry, looked up): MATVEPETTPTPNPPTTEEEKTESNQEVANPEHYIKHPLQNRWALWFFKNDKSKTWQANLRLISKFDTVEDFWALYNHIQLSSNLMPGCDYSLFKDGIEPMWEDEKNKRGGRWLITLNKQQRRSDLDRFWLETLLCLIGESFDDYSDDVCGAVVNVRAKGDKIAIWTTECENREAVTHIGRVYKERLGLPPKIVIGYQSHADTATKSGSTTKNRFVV
inactive: [1] -0.012 | [2] -0.044 | [3] 0.021 | [4] 0.053 | [5] -0.01 | [6] -0.061 | [7] 0.036 | [8] -0.017 | [9] -0.146 | [10] 0.199 | [11] 0.04 | [12] 0.189 | [13] -0.027 | [14] -0.085 | [15] 0 | [16] -0.012 | [17] 0.008 | [18] 0.133 | [19] -0.023 | [20] -0.072

DIP2A (UniProt Q14689)
inactive: [1] -0.065 | [2] 0.026 | [3] -0.037 | [4] -0.017 | [5] 0.037 | [6] -0.063 | [7] -0.041 | [8] -0.034 | [9] -0.045 | [10] 0.057 | [11] 0.082 | [12] 0.054 | [13] -0.095 | [14] -0.094 | [15] 0.034 | [16] -0.059 | [17] 0.1 | [18] -0.009 | [19] 0 | [20] 0.077

FADS1, A0A0A0MR51
inactive: [1] 0.022 | [2] -0.148 | [3] 0.036 | [4] 0.024 | [5] 0.002 | [6] -0.002 | [7] -0.007 | [8] 0.017 | [9] -0.119 | [10] -0.041 | [11] 0.013 | [12] -0.061 | [13] -0.086 | [14] 0.15 | [15] 0.112 | [16] -0.022 | [17] 0.005 | [18] 0.027 | [19] 0.004 | [20] 0

EOGT (UniProt Q5NDL2)
UniProt Q5NDL2, sequence (Q5NDL2 whole entry, looked up): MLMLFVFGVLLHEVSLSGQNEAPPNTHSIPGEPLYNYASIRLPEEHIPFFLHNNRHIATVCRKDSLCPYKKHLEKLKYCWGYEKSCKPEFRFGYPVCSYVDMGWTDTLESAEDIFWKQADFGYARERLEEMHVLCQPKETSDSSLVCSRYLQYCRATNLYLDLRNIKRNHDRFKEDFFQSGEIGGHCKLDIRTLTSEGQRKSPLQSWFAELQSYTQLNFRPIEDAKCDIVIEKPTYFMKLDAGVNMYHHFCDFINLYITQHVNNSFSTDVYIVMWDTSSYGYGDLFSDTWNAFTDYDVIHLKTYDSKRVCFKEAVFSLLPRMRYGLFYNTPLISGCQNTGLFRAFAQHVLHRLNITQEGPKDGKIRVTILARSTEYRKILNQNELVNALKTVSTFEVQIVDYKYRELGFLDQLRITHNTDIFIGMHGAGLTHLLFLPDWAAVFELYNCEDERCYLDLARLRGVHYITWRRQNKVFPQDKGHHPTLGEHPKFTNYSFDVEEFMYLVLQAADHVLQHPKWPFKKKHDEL
inactive: [1] -0.004 | [2] 0.013 | [3] -0.037 | [4] 0.05 | [5] -0.007 | [6] 0.001 | [7] 0 | [8] 0.022 | [9] 0.021 | [10] 0.062 | [11] -0.012 | [12] 0.052 | [13] -0.02 | [14] 0.025 | [15] 0 | [16] 0.031 | [17] 0.014 | [18] -0.158 | [19] 0.042 | [20] -0.032

ERLIN2 (UniProt O94905)
UniProt O94905, sequence (O94905 whole entry, looked up): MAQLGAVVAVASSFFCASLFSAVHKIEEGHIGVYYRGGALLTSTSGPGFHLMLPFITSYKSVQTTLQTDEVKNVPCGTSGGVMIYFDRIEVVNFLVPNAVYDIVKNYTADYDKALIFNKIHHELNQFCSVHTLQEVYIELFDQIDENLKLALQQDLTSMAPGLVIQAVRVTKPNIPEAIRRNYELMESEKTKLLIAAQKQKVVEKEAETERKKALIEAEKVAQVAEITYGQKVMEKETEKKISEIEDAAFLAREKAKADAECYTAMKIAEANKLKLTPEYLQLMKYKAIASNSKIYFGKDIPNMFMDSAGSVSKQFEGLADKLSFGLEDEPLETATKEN
inactive: [1] 0.06 | [2] -0.057 | [3] 0.054 | [4] -0.034 | [5] -0.031 | [6] 0.01 | [7] -0.051 | [8] -0.01 | [9] 0.096 | [10] 0.008 | [11] -0.044 | [12] -0.097 | [13] 0.034 | [14] 0 | [15] -0.137 | [16] 0.026 | [17] 0.033 | [18] -0.005 | [19] 0.092 | [20] 0.004

EXOC4 (UniProt Q96A65)
inactive: [1] -0.145 | [3] 0.095 | [4] 0.005 | [5] -0.129 | [6] 0.021 | [7] 0.061 | [8] 0.021 | [9] 0.103 | [10] -0.243 | [11] -0.013 | [12] -0.224 | [13] -0.131 | [14] 0.058 | [15] -0.04 | [16] -0.049 | [17] 0.183 | [18] 0.015 | [19] 0.14 | [20] 0.01
active: [2] -0.606

EXOC8 (UniProt Q8IYI6)
inactive: [1] -0.212 | [3] 0.045 | [4] -0.004 | [5] -0.088 | [6] 0.003 | [7] 0.073 | [8] 0.05 | [9] 0.009 | [11] -0.015 | [12] -0.196 | [13] -0.031 | [14] -0.012 | [15] 0.056 | [16] -0.069 | [17] 0.016 | [18] 0.112 | [19] 0.094 | [20] -0.047
active: [2] -0.367 | [10] -0.295

FAM83D (UniProt Q9H4H8)
inactive: [1] -0.097 | [2] -0.139 | [3] 0 | [4] -0.082 | [5] -0.074 | [6] -0.115 | [7] 0.085 | [8] 0.081 | [9] 0.006 | [10] 0.042 | [11] -0.014 | [12] -0.055 | [13] -0.088 | [14] -0.002 | [15] -0.004 | [16] -0.074 | [17] 0.078 | [18] 0.03 | [19] 0.071 | [20] -0.023

DPYSL2 (UniProt Q16555)
inactive: [1] 0.055 | [2] -0.037 | [3] 0.014 | [4] 0.129 | [5] -0.071 | [6] -0.073 | [7] 0.11 | [8] 0.039 | [9] -0.058 | [10] -0.067 | [11] 0.127 | [12] 0.062 | [13] -0.089 | [14] -0.003 | [15] -0.066 | [16] 0.02 | [17] 0.015 | [18] -0.032 | [19] -0.054 | [20] -0.009

CWC27 (UniProt Q6UX04)
UniProt Q6UX04, sequence (Q6UX04 whole entry, looked up): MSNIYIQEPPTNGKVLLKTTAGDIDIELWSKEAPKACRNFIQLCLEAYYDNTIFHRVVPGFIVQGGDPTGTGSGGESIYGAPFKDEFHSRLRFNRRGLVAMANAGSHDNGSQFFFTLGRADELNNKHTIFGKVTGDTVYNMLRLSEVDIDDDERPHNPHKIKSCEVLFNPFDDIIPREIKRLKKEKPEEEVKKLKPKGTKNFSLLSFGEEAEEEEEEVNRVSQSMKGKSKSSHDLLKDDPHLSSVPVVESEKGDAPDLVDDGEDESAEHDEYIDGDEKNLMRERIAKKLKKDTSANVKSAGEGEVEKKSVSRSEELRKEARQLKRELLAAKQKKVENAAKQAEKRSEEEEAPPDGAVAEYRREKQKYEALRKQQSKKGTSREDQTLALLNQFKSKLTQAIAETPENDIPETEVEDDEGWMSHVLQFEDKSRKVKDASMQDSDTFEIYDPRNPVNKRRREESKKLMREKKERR
inactive: [1] -0.103 | [3] 0.086 | [4] 0.094 | [5] -0.089 | [6] 0.117 | [7] 0.066 | [8] 0.143 | [9] -0.011 | [10] -0.091 | [11] 0.01 | [12] -0.093 | [13] 0.011 | [14] 0.012 | [15] 0.022 | [16] -0.139 | [17] -0.001 | [18] -0.064 | [19] 0.068 | [20] -0.04
active: [2] -0.421

FAAP100 (UniProt Q0VG06)
UniProt Q0VG06, sequence (Q0VG06 whole entry, looked up): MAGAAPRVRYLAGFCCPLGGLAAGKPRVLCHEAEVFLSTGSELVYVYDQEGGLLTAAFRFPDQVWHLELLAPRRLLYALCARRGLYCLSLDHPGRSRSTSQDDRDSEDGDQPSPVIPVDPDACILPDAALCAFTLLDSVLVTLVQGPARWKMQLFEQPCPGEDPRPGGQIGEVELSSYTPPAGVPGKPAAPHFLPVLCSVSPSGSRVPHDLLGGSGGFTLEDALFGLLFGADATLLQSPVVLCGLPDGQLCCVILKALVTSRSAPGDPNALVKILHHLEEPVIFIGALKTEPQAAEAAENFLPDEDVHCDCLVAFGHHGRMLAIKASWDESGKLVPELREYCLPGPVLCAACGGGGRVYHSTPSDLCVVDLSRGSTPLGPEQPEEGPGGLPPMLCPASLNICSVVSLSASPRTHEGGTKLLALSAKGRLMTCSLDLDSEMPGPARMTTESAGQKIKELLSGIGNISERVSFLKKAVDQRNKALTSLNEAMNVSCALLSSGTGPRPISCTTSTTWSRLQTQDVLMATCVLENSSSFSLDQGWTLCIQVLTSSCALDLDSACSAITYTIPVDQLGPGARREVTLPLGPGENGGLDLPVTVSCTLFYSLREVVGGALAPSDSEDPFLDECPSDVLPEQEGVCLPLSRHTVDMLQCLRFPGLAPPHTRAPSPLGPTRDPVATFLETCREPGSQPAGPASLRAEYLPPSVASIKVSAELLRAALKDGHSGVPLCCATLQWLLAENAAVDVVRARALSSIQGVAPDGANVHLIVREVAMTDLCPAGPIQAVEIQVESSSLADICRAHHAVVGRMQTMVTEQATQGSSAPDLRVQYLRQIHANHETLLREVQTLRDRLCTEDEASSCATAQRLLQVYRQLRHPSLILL
inactive: [1] -0.01 | [2] 0.149 | [3] -0.02 | [4] 0.139 | [5] -0.05 | [6] -0.093 | [7] 0.061 | [8] 0.006 | [9] -0.02 | [10] 0.124 | [11] 0.044 | [12] -0.014 | [13] -0.035 | [14] 0.028 | [15] -0.178 | [16] -0.044 | [17] 0.009 | [18] -0.067 | [19] -0.04 | [20] -0.097

DCAF13 (UniProt Q9NV06)
UniProt Q9NV06, sequence (Q9NV06 whole entry, looked up): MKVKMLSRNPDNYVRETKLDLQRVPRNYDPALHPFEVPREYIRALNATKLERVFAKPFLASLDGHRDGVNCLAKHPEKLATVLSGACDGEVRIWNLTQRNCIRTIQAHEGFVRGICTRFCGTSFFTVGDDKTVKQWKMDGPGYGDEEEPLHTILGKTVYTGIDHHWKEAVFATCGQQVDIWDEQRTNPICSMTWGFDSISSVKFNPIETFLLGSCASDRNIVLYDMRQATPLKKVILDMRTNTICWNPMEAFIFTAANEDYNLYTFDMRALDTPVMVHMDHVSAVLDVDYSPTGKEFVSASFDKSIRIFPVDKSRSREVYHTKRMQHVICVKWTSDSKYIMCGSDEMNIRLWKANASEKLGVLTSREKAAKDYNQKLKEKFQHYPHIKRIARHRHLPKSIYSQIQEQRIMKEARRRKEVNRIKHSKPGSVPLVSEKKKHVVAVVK
inactive: [1] 0.134 | [2] 0.26 | [3] 0.03 | [4] -0.24 | [5] 0.038 | [6] 0.132 | [7] -0.166 | [8] -0.112 | [9] 0.195 | [10] 0.136 | [11] -0.027 | [12] 0.001 | [13] 0.214 | [14] 0.094 | [15] 0.074 | [16] 0.165 | [17] 0.19 | [18] 0.045 | [19] 0.07 | [20] 0.029

FAM177A1 isoform 2 (UniProt Q8N128)
UniProt Q8N128, sequence (Q8N128 whole entry, looked up): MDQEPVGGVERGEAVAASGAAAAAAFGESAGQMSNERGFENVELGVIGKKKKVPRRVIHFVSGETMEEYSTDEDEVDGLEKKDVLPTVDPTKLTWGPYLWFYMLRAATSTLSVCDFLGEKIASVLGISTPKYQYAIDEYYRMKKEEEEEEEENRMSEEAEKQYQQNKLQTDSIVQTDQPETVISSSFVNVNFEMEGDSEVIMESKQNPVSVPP
active: [10] -0.259
inactive: [1] -0.039 | [2] -0.108 | [3] 0.006 | [4] 0.045 | [5] -0.001 | [6] 0.045 | [7] -0.012 | [8] 0.012 | [9] -0.023 | [11] 0.092 | [12] -0.021 | [13] -0.011 | [14] 0.045 | [15] -0.094 | [16] -0.054 | [17] 0.001 | [18] -0.042 | [19] -0.029 | [20] -0.065

E2F4 (UniProt Q16254)
UniProt Q16254, sequence (Q16254 whole entry, looked up): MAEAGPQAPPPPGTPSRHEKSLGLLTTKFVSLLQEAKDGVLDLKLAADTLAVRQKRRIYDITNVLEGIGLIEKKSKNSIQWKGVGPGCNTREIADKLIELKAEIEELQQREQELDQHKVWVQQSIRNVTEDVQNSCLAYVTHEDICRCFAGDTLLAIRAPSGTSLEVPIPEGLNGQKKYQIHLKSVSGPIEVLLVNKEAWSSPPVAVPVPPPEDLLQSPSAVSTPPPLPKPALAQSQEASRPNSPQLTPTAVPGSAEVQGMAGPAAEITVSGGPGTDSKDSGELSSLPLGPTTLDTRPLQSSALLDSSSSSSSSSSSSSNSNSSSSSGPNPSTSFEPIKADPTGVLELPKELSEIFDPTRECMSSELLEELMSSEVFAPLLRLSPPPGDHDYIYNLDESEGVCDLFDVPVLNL
inactive: [1] -0.057 | [2] -0.139 | [3] 0.036 | [4] -0.008 | [5] -0.017 | [6] -0.025 | [7] -0.024 | [8] 0.056 | [9] 0.009 | [11] -0.012 | [12] -0.056 | [13] -0.134 | [14] 0.028 | [15] -0.045 | [16] -0.122 | [17] -0.025 | [18] -0.02 | [19] -0.002 | [20] -0.042
active: [10] -0.245

EXOC6 (UniProt Q8TAG9)
active: [2] -0.443
inactive: [1] -0.224 | [3] 0.102 | [4] -0.06 | [5] -0.051 | [6] 0.014 | [7] 0.033 | [8] 0.009 | [9] 0.06 | [10] -0.23 | [11] -0.02 | [12] -0.153 | [13] -0.151 | [14] 0.042 | [15] 0.075 | [16] -0.061 | [17] 0.025 | [18] -0.015 | [19] 0.013 | [20] 0.009
